From PubChem BioAssay (NCATS)
“And” between values parts separate entries of the source, which are not always exact repeats. Equal entries are not always repeated. Inconclusive results are not listed. The source made the active and inactive calls. Unless noted, calls come from the whole dose curve; as a rule, active = well fitted curve in either direction with a large enough effect (not every such curve was filed as active); inconclusive = small, poorly fitted or top-dose-only effect, or another doubt; inactive = flat fitted curve, though single readings scatter.

Tests used:
[1] = AP1 Signaling Pathway (AID 357); settings: ME-180 AP-1-bla reporter, EGF-induced, beta-lactamase ratio, 5 h; at 7.69 µM (top of the series) unless noted;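 note: ME-180 reporter cells stimulated with EGF at its EC50 level; % is set by controls: 0 for no effect and ±100 for the full control effect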
How it was run: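 First, ME-180 AP-1-bla cells were cultured overnight at 37 °C in low-serum Opti-MEM. Next, titrated compounds with EC50 EGF were incubated 5 hours. Finally, CCF4 was added for 2.5 hours and the 460/530 nm ratio recorded.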

[2] = biological target: Cytochrome P450 1A2 (Homo sapiens) (UniProt P05177); assay: p450-cyp1a2 (AID 410; calls by dose curve; note: potency is the fitted concentration of half-maximal effect); settings: recombinant CYP1A2, luciferin-ME demethylation, luminescence; series mostly up to 57 µM
How it was run: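 Luminescent demethylation readout: Luciferin-ME (100uM, equal to Km) turned over by 20nM CYP1A2 for 60 min at room temperature after NADPH regeneration addition, following 10 min compound preincubation. Normalization used 57 uM furafylline as full inhibition.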

[3] = NFAT Signaling Pathway (AID 444); settings: Jurkat NFAT-bla M1, carbachol, beta-lactamase ratio, 5 h; at 7.69 µM (top of the series) unless noted;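 note: carbachol stimulus at about its EC50 of 1 µM final; % is set by controls: 0 for no effect and ±100 for the full control effect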
How it was run: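 Jurkat cells with NFAT-driven β-lactamase reporter and co-expressed M1 receptor, stimulated with carbachol (final 1 uM, ~EC50), compound titration, 5 h at 37 °C. CCF4 loaded 1 h at RT; 460/530 nm ratio gave %activity and AC50.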

[4] = Stat Signaling Pathway (AID 446); settings: ME-180 SIE beta-lactamase reporter, IL-6 stimulated, 5 h; at 7.69 µM (top of the series) unless noted;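 note: ME-180 cervical cancer cells given 40 pM IL-6 alongside compound; SIE-controlled beta-lactamase reporter measured as 460/530 nm FRET emission ratio; % is set by controls: 0 for no effect and ±100 for the full control effect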
How it was run: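 FRET read-out (405 nm excitation, 460/530 nm emission) of a beta-lactamase reporter under a STAT-inducible element in ME-180 cervical carcinoma cells. Cells with compound receive 40 pM IL-6 for 5 h. Values are normalised to AC90 stimulation and AC90 JAK-inhibitor controls.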

[5] = biological target: Glucocorticoid receptor (Homo sapiens) (UniProt P04150); assay: GR-EFC Redistribution (AID 451; calls by dose curve; note: potency is the fitted concentration of half-maximal effect); settings: CHO-K1 GR-EFC translocation, beta-gal luminescence, 2 h
How it was run: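 CHO-K1 cells expressing nuclear EA and GR-ED fragments of b-gal; compounds titrated up to 46 uM final, 2 h at 37 C. GR nuclear translocation read as complemented b-gal luminescence after 1 h RT detection.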

[6] = biological target: Mitogen-activated protein kinase 10 (Mus musculus) (UniProt Q61831); assay: JNK3 AlphaScreen Assay (AID 530); settings: JNK3 lysate, c-Jun phosphorylation; series mostly up to 57.1 µM;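 note: kinase came from lysate of stimulated human HepG2 cells; signal reports phosphorylation of biotinylated GST-cJun 1-79 at Ser73 with 10 µM ATP; % is set by controls: 0 for no effect and ±100 for the full control effect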
How it was run: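 Activity was read by AlphaScreen after JNK3-containing HepG2 lysate (cytokine pre-activated) phosphorylated biotinylated GST-cJun with 10 uM ATP at room temperature. Phospho-Ser73 cJun antibody with Protein-A acceptor beads provided detection.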

[7] = biological target: 3',5'-cyclic-AMP phosphodiesterase 4B (Homo sapiens) (UniProt Q07343); assay: qHTS Assay for Inhibitors of PDE-IV (AID 607; active = well fitted activation curve with a large enough effect in the main read-out, with a control signal flat, not every such curve was filed as active; note: % of control where 0% means no effect); settings: HEK293 ACTOne CNG channel cells, membrane potential fluorescence; series mostly up to 22.9 µM
How it was run: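 Cell-based read-out of cAMP via a modified cyclic nucleotide-gated channel and membrane potential dye (535/590 nm) in HEK293 cells expressing PDE4 endogenously. Compounds tested up to 22.9 uM final; 100 uM RO 20-1724 reference.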

[8] = biological target: Cytochrome P450 3A4 (Homo sapiens) (UniProt P08684); assay: qHTS Assay for Inhibitors and Substrates of Cytochrome P450 3A4 (AID 884; active = well fitted curve in the direction sought with a large enough effect; an effect the other way counts as inactive or inconclusive; note: potency is the fitted concentration of half-maximal effect; nearly all actives have a fitted effect of over 50% in size); settings: recombinant CYP3A4, Luciferin-PPXE luminescence; series mostly up to 57.1 µM
How it was run: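 Luminescent readout of luciferin produced by CYP3A4 (20 nM) dealkylation of Luciferin-PPXE, 25 uM (its KM). NADPH-driven reaction ran 60 min at RT after 10 min compound preincubation; data scaled to 57 uM ketoconazole as 100% inhibition.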

[9] = biological target: Cytochrome P450 3A4 (Homo sapiens) (UniProt P08684); assay: qHTS Assay for Activators of Cytochrome P450 3A4 (AID 885; active = well fitted curve in the direction sought with a large enough effect; an effect the other way counts as inactive or inconclusive; note: nearly all actives have a fitted effect of over 65% in size); settings: recombinant CYP3A4, Luciferin-PPXE luminescence, 60 min; series mostly up to 57.1 µM
How it was run: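 Luminescent readout of luciferin formed from 25 uM Luciferin-PPXE (KM level) by 20 nM CYP3A4 in 200 mM KPO4, with 60 min NADPH-driven reaction at room temperature after 10 min compound exposure. Ketoconazole (57 uM) defined 100% inhibition.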

[10] = Primary qHTS for small molecule stabilizers of the endoplasmic reticulum resident proteome: Secreted ER Calcium Modulated Protein (SERCaMP) assay (AID 1508630; active = well fitted curve in the direction sought with a large enough effect; an effect the other way counts as inactive or inconclusive; note: % is set by controls: 0 for no effect and ±100 for the full control effect); settings: SH-SY5Y GLuc-SERCaMP (Gaussia luciferase released on ER calcium loss) secretion, thapsigargin, luminescence; series mostly up to 38.4 µM
How it was run: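 The SH-SY5Y reporter protocol was run at 3 concentrations up to 38.3 uM (primary) or 11 concentrations (follow-up): 16 h compound, 100 nM thapsigargin for 4 h, then extracellular luciferase luminescence.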

[11] = biological target: Lysosomal acid glucosylceramidase (Homo sapiens) (UniProt P04062); assay: Glucocerebrosidase-p2 (AID 348; in the data active = potency below about 10 µM; note: potency is the fitted concentration of half-maximal effect); settings: purified GBA, blue fluorogenic substrate, 40 min
How it was run: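 Normal human glucocerebrosidase (0.2 nM) with blue fluorogenic substrate (80 uM final) in citrate/phosphate pH 5.9 with 10mM sodium taurocholate, 0.01% tween-20; 40 min RT, NaOH/glycine stop; fluorescence Ex 365/Em 440; AC50 from a titration from 0.6 nM upwards.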

[12] = biological target: Glucocorticoid receptor (Homo sapiens) (UniProt P04150); assay: GR-GFP Redistribution (AID 450;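 active = compounds whose dose series gives a full or clear partial fitted curve of increased nuclear translocation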; note: potency is the fitted concentration of half-maximal effect); settings: U2OS GR-GFP nuclear translocation, laser cytometry, 2 h
[13] = biological target: Ubiquitin carboxyl-terminal hydrolase 1 (Homo sapiens) (UniProt O94782); assay: Inhibitors of USP1/UAF1: Pilot qHTS (AID 504865; active = well fitted curve in the direction sought with a large enough effect; an effect the other way counts as inactive or inconclusive;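 note: rhodamine fluorescence freed from ubiquitin-rhodamine substrate followed over time; top concentration of the series differs between compounds; % is set by controls: 0 for no effect and ±100 for the full control effect; nearly all actives have a fitted effect of over 35% in size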); settings: purified USP1/UAF1, Ub-rhodamine cleavage fluorescence; series mostly up to 54.9 µM
How it was run: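 USP1/UAF1 complex (1nM) preincubated with compound 15 min at room temperature, then Ub-Rho substrate (150nM final) added. Fluorescence read kinetically at 480/540 nm, 6 reads every 60 seconds. Buffer: 50mM HEPES pH 7.8, 0.5mM EDTA, 0.1 mg/ml BSA, 1mM TCEP, 0.01% Tween-20.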

[14] = qHTS Assay for Identification of Small Molecule Agonists for Hypoxia Response Element Signaling Pathway (AID 914; active = well fitted activation curve with a large enough effect in the signal ratio, with a control signal flat, not every such curve was filed as active; the % refers to the signal ratio; note: potency is the fitted concentration of half-maximal effect); settings: ME-180 (cervical carcinoma) HRE-bla reporter, beta-lactamase ratio, CoCl2, 17 h; activation: stronger effect = higher value
How it was run: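 HRE-bla ME-180 assay for agonist-like enhancement of an EC50 CoCl2 stimulus: 17 h at 37 degrees Celsius, CCF4 for 2.5 h, ratiometric 460/530 nm signal converted to %Activity and fitted to AC50.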

[15] = biological target: Cytochrome P450 2C19 (Homo sapiens) (UniProt P33261); assay: qHTS Assay for Inhibitors and Substrates of Cytochrome P450 2C19 (AID 899; active = well fitted curve in the direction sought with a large enough effect; an effect the other way counts as inactive or inconclusive; note: potency is the fitted concentration of half-maximal effect; nearly all actives have a fitted effect of over 60% in size); settings: recombinant CYP2C19, luciferin-H EGE luminescence; series mostly up to 57.1 µM
How it was run: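 Signal comes from luciferase acting on luciferin released by CYP2C19-mediated hydroxylation of Luciferin-H EGE, 10uM (KM). Assay mix: 5nM enzyme, 50mM KPO4; 60 min at 37C with NADPH regeneration. Data normalized against 57uM ketoconazole.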

[16] = Confirmation and Secondary Assay for Modulators of Hemoglobin Beta Chain Splicing at IVS2 654 locus (AID 910; active = well fitted curve in the direction sought with a large enough effect; an effect the other way counts as inactive or inconclusive;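 note: HeLa cells stably carrying EGFP split by mutant beta-globin IVS2-654 intron; % of control where 0% means no effect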); settings: HeLa EGFP-654 splicing reporter, GFP fluorescence, 48 h; series mostly up to 38.3 µM
How it was run: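 HeLa cells stably expressing EGFP interrupted by β-globin IVS2-654 intron, seeded overnight in Opti-MEM/2% FCS, then treated 2 days at 37 °C. Restored splicing read as total peak GFP intensity per well by laser scanning cytometry (488 nm excitation, 500–520 nm emission); 500 nM antisense PNA as control.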

[17] = Confirmation and Secondary Assay for Modulators of Hemoglobin Beta Chain Splicing at IVS2 705 locus (AID 930; active = well fitted curve in the direction sought with a large enough effect; an effect the other way counts as inactive or inconclusive;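 note: HeLa cells stably expressing the EGFP-705 splicing reporter; GFP fluorescence per well restored by corrected splicing of the IVS2-705 intron in EGFP; % of control where 0% means no effect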); settings: HeLa EGFP-705 splicing reporter, GFP fluorescence, 48 h; series mostly up to 38.3 µM
How it was run: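 HeLa IVS2-705 EGFP reporter cells, 500/well, compound 2 d at 37C; correct splicing yields fluorescent EGFP. Control: 500 nM antisense PNA. Read-out: total peak GFP intensity.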

[18] = biological target: DNA dC->dU-editing enzyme APOBEC-3G (Homo sapiens) (UniProt Q9HC16); assay: qHTS for inhibitors of Vif-A3G interactions: Validation (AID 588379; active = well fitted curve in the direction sought with a large enough effect; an effect the other way counts as inactive or inconclusive; note: 0% is about no effect); settings: Vif-A3G protein interaction assay; series mostly up to 46.1 µM
How it was run: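 Yellow fluorescence (Ex 488, Em 500-530) of Vif-coexpressing HeLa A3G-eYFP cells, scanned by Acumen cytometer, reports blocked A3G degradation. Cells plated at 700/well overnight at 37 deg C before compound addition, then a further overnight compound incubation at 37 deg C.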

[19] = qHTS Assay for Lipid Storage Modulators (AID 1519; calls by dose curve); settings: Drosophila S3 cells, BODIPY lipid droplet/cell ratio, laser cytometry, cells loaded with oleic acid
How it was run: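 Cells seeded at 5,000 per well were treated with compounds over a concentration series and loaded with oleic acid (400 uM, as added). Lipid droplet fluorescence (488 nm excitation, 500-530 nm channel) was read by laser-scanning cytometry and normalized to 20 uM Triacsin C.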

Sequence of Cytochrome P450 1A2 (Homo sapiens) (P05177 whole entry, looked up): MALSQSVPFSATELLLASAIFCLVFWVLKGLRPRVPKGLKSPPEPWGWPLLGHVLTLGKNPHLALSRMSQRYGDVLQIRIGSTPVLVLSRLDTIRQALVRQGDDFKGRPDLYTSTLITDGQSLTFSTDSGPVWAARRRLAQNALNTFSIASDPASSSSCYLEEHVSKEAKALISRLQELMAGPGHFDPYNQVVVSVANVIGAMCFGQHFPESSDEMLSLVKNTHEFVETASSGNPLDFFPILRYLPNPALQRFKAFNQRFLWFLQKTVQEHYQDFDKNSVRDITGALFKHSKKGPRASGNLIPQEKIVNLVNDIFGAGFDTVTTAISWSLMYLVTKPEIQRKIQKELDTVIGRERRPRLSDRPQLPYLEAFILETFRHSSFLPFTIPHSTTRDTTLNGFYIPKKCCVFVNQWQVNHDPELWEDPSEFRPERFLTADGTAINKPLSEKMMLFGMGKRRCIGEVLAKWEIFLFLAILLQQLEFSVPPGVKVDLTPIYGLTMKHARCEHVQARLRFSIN
Sequence of 3',5'-cyclic-AMP phosphodiesterase 4B (Homo sapiens) (Q07343 whole entry, looked up): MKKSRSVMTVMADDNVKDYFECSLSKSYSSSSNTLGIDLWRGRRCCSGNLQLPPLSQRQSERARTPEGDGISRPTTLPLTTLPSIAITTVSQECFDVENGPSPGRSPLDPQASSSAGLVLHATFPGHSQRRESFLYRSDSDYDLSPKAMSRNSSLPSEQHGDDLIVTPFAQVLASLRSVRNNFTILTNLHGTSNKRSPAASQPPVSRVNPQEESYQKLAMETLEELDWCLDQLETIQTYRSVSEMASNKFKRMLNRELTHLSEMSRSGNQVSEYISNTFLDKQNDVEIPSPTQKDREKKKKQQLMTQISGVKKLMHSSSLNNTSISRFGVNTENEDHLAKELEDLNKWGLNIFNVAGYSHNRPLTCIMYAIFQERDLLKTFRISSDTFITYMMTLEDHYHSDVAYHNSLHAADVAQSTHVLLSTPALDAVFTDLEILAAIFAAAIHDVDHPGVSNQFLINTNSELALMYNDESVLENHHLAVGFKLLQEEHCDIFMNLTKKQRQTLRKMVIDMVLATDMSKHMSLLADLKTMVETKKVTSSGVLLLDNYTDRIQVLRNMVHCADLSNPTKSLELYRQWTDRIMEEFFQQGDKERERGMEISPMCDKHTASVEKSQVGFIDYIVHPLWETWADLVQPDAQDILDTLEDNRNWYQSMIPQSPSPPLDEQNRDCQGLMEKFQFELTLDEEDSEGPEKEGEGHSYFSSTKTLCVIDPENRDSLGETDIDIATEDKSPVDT
Sequence of Ubiquitin carboxyl-terminal hydrolase 1 (Homo sapiens) (O94782 whole entry, looked up): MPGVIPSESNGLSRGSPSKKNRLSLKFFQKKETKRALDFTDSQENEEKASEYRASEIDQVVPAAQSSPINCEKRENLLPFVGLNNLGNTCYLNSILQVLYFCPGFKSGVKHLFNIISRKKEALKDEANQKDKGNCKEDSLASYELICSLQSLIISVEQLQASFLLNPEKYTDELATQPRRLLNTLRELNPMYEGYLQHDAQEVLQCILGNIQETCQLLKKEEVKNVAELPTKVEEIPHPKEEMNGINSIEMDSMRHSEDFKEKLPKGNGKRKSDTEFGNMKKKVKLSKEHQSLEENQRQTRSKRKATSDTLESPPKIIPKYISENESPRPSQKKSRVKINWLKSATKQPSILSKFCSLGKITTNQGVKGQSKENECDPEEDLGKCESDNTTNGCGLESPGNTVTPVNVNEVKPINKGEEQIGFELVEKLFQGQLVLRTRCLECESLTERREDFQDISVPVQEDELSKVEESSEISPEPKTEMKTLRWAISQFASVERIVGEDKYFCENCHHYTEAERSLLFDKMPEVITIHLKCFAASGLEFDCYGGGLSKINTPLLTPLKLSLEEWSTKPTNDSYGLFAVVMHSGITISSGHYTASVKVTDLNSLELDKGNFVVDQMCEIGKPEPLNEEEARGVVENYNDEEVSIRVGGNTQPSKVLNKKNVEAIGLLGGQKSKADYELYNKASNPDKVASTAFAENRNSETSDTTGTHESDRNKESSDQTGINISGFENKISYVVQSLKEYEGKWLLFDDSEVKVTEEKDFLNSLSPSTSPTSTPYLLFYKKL
Sequence of Glucocorticoid receptor (Homo sapiens) (P04150 whole entry, looked up, the tested form may be a part): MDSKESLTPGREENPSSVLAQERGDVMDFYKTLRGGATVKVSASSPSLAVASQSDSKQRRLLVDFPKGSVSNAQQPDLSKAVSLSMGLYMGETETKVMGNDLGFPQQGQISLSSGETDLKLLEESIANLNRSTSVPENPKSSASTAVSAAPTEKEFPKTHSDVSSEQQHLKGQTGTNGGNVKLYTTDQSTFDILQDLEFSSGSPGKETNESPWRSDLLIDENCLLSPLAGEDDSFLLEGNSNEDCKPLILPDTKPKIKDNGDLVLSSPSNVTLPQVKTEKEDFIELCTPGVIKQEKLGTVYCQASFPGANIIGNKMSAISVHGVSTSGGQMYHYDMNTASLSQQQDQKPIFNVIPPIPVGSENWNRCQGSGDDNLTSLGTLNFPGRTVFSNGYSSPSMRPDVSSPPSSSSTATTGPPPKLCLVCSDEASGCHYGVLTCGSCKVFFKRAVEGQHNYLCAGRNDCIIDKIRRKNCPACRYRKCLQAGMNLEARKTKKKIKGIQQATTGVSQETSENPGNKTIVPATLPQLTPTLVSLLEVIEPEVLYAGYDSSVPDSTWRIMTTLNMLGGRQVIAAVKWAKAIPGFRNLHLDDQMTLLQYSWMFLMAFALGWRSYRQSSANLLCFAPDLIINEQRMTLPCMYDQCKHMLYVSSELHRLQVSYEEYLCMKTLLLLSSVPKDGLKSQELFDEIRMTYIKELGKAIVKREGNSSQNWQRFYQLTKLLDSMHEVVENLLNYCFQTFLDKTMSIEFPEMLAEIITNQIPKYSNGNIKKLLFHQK
Sequence of Cytochrome P450 3A4 (Homo sapiens) (P08684 whole entry, looked up): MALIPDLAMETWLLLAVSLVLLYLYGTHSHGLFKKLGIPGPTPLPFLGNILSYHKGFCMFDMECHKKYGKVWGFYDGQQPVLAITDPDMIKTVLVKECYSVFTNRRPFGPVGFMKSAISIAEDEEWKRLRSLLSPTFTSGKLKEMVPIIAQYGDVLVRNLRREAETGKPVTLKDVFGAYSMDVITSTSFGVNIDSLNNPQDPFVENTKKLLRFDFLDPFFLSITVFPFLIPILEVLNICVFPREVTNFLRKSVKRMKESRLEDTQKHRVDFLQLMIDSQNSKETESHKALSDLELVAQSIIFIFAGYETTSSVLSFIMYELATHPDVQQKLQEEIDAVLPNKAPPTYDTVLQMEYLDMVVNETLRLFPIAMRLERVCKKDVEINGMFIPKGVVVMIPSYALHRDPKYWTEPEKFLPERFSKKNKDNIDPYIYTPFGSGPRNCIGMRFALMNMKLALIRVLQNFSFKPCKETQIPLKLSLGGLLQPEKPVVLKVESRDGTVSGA
Sequence of DNA dC->dU-editing enzyme APOBEC-3G (Homo sapiens) (Q9HC16 whole entry, looked up): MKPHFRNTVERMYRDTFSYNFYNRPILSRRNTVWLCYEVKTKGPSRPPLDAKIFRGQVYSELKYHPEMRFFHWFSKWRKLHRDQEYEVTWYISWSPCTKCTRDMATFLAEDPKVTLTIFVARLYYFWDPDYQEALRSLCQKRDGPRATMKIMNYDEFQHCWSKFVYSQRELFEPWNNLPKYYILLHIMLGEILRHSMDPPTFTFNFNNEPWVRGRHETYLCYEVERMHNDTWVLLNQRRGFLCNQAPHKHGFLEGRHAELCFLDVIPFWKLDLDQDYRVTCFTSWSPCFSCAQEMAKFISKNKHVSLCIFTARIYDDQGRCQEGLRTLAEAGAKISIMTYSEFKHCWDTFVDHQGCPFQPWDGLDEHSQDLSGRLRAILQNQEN
Sequence of Lysosomal acid glucosylceramidase (Homo sapiens) (P04062 whole entry, looked up): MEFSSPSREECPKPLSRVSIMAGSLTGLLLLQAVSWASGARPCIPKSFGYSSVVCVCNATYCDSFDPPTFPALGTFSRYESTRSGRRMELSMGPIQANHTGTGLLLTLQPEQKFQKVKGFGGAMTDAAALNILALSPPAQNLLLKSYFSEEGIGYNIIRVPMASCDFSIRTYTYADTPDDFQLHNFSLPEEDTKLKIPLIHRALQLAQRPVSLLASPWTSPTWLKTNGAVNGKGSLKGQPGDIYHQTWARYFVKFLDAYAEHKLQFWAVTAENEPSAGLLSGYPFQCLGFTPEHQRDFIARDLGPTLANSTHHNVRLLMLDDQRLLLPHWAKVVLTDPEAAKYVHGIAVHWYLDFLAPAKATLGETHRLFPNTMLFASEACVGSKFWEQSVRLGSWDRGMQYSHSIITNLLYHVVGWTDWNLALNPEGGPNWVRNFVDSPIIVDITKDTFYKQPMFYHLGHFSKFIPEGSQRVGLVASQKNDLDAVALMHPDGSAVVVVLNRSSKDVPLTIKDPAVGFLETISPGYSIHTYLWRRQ
Sequence of Cytochrome P450 2C19 (Homo sapiens) (P33261 whole entry, looked up): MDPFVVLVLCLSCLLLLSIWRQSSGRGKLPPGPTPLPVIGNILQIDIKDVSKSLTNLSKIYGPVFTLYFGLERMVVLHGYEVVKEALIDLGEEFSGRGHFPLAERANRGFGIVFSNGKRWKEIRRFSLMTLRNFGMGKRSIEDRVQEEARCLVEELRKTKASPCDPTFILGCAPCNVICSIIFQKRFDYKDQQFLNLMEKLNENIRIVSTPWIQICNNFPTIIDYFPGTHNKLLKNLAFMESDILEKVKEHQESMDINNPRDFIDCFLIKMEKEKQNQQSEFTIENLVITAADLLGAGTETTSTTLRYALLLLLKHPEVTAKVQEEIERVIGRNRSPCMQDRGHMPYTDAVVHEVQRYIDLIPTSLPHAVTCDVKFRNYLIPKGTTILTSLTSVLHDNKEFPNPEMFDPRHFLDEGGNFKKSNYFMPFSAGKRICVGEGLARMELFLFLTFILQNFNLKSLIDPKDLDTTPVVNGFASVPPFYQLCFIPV

For `O=C(c1cccc(F)c1)N1CCC[C@@]2(CCN(c3cccc(-c4ccccc4)c3)C2)C1`, the activity change, negative = inhibition [1] was 4.68% (inactive), the Potency [2] was 15.8 µM (active) and the activity change, negative = inhibition [3] was -14.4% (inactive). For the same compound, the activity, negative = inhibition [4] was -5.9% (inactive), the Potency [5] was > 46 µM (inactive) and the Potency [6] was “inactive”. For the same compound, the Potency [7] was “inactive”, the Potency [8] was 7.94 µM (active) and the Potency [9] was “inactive”. For the same compound, the outcome [10] was “inactive”.
For `COc1cccc(Cn2c(=O)c(C)nc3cnc(OCc4ccccc4)nc32)c1`, the Potency [11] was > 11.4 µM (inactive), the activity change, negative = inhibition [3] was -16.9% (inactive) and the activity, negative = inhibition [4] was -3.44% (inactive). For the same compound, the Potency [12] was > 9.22 µM (inactive), the Potency [5] was > 46 µM (inactive) and the Potency [6] was “inactive”. The outcome [10] was “inactive”.
For `N#Cc1ccccc1-c1ccc2ncnc(NCCN3CCOCC3)c2c1`, the activity change, negative = inhibition [1] was 1.67% (inactive), the Potency [2] was 10 µM (active) and the activity change, negative = inhibition [3] was -6.3% (inactive). For the same compound, the activity, negative = inhibition [4] was 0.199% (inactive), the Potency [12] was > 46 µM (inactive) and the Potency [5] was > 46 µM (inactive). For the same compound, the Potency [6] was “inactive”, the Potency [7] was “inactive” and the Potency [9] was “inactive”. The Potency [13] was “inactive” and the outcome [10] was “inactive”.
For `COC(=O)N1CCC2(CCN(C(=O)Nc3cccc(F)c3)CC2)CC1`, the activity change, negative = inhibition [1] was -21.3% (inactive), the Potency [2] was 12.6 µM (active) and the activity change, negative = inhibition [3] was -11.6% (inactive). For the same compound, the activity, negative = inhibition [4] was 22.8% (inactive), the Potency [5] was > 46 µM (inactive) and the Potency [6] was “inactive”. For the same compound, the Potency [7] was “inactive” and the outcome [10] was “inactive”.
In the case of `COc1ccc(-n2c(=O)c(-c3cc(F)cc(F)c3)nc3cnc(N4CCNCC4)nc32)cc1`, the Potency [11] is reported as > 11.4 µM (inactive), the Potency [2] is reported as 12.6 µM (active) and the Potency [12] is reported as > 9.22 µM (inactive). The Potency [5] was > 46 µM (inactive), the Potency [6] was “inactive” and the Potency [7] was “inactive”. The Potency [9] was “inactive”, the Potency [14] was 3.16 µM (active) and the outcome [10] was “inactive”.
For `COc1ccc2[nH]cc(CCNc3nc(-c4ccc(C(=O)N(C)C)cc4)nc4ccccc34)c2c1`, the Potency [2] was 15.8 µM (active), the Potency [12] was > 46 µM (inactive) and the Potency [5] was > 46 µM (inactive). For the same compound, the Potency [6] was “inactive”, the Potency [7] was “inactive” and the Potency [8] was 2.51 µM (active). The Potency [9] was “inactive”, the Potency [15] was 3.16 µM (active) and the Potency [16] was “inactive”. For the same compound, the outcome [17] was “inactive”, the Potency [13] was “inactive” and the outcome [10] was “inactive”.
With `O=[N+]([O-])c1cccc2c[nH]nc12` the Potency [2] was 2.51 µM (active), the Potency [5] was > 46 µM (inactive) and the Potency [6] was “inactive”. For the same compound, the Potency [9] was “inactive”, the outcome [18] was “inactive” and the outcome [10] was “inactive”.
For `N[C@H](Cn1ccc(=O)c(O)c1)C(=O)O`, the activity change, negative = inhibition [1] was 2.81% [at 17.2 µM] (inactive), the activity change, negative = inhibition [3] was -2.41% [at 17.2 µM] (inactive) and the activity, negative = inhibition [4] was 3.76% [at 17.2 µM] (inactive). The Potency [12] was > 20.6 µM (inactive) and > 46 µM (inactive), the Potency [5] was > 20.6 µM (inactive) and > 46 µM (inactive) and the Potency [6] was “inactive”. The Potency [7] was “inactive”, the activity change, negative = inhibition ([19]; at 25.7 µM (top of the series)) was -2.4% (inactive) and the activity change, negative = inhibition ([19]; at 57.5 µM (top of the series)) was -2.6% (inactive). For the same compound, the max response ([19]; measured here: cell count channel max response) was -5.27% and -11.5%, the max response ([19]; measured here: lipid channel max response) was -7.92% and -12.4% and the Potency [13] was “inactive”. The outcome [18] was “inactive”.
